The text below walks through data of PubChem BioAssay (NCI).

Assay [1] is described as follows: NCI Yeast Anticancer Drug Screen. Data for the rad50 strain (AID 155).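 Further: 0% = growth of vehicle-only cultures of the same strain.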 The conditions noted are these: S. cerevisiae rad50 strain growth inhibition; at 50.0 µM; stronger effect = higher value. In short, it runs like this:
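Yeast carrying a defined DNA repair defect were exposed to test compounds, and growth was compared with vehicle-treated controls to give percent inhibition.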

Assay [2] in a line: NCI Yeast Anticancer Drug Screen. Data for the mec2-1 strain (AID 157). The conditions noted are these: S. cerevisiae mec2-1 strain, at 50.0 µM, stronger effect = higher value. Put shortly: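 Vehicle-treated cultures served as reference for growth inhibition of compound-exposed mec2-1 yeast.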
The nature of assay [3]: NCI Yeast Anticancer Drug Screen. Data for the sgs1 mgt1 strain (AID 161).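 Further: 0% = growth of cultures given vehicle only.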 The conditions noted are these: S. cerevisiae sgs1 mgt1 strain, at 50.0 µM, stronger effect = higher value. Put shortly: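 Inhibition of yeast growth, normalised to vehicle-treated controls, is reported for a strain bearing genetic alterations in DNA damage repair.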
A short description of assay [4]: NCI Yeast Anticancer Drug Screen. Data for the cln2 rad14 strain (AID 165).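 Further: 0% = growth equal to vehicle treated cultures.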 The settings on record: S. cerevisiae cln2 rad14 strain, at 50.0 µM, stronger effect = higher value. In short, it runs like this:
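Each compound was tested on cln2 rad14 yeast. Inhibition of growth was calculated against vehicle-exposed controls.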

Assay [5] can be described thus: NCI Yeast Anticancer Drug Screen. Data for the bub3 strain (AID 167). The settings on record: S. cerevisiae bub3 mutant strain, at 50.0 µM, stronger effect = higher value. Put shortly: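 Compounds were applied to a genetically altered yeast strain carrying a cell-cycle control defect. Growth inhibition was scored against vehicle-treated controls.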
Assay [6] in a line: NCI Yeast Anticancer Drug Screen. Data for the mlh1 rad18 strain (AID 175). The settings on record: S. cerevisiae mlh1 rad18 strain growth inhibition; at 50.0 µM; stronger effect = higher value. In short, it runs like this:
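Vehicle-treated cultures served as the reference for growth inhibition in a yeast strain carrying DNA damage repair alterations exposed to each compound.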

The panel holds about 79,000 compounds, 15% with a hit somewhere; the sample as a whole holds those more often. Values without a mark were called inactive. The source made the active and inactive calls. No stated cut-off is given here; in the data, active means growth inhibition above about 70%; inactive means the rest.

Turning to `O=[N+]([O-])c1cccnc1Sc1ccccc1C1=NCCCN1`, the growth inhibition is -5.55% in assay [1]; -12.3% in assay [2]; -3.45% in assay [3]; 19.9% in assay [4]; -4.2% in assay [5]; -4.1% in assay [6].
As to `Cc1ccc2c(c1)C(c1ccccc1)(c1ccccc1)OC2=O`, the growth inhibition in assay [1] was 17.6%; in assay [2], 11.9%; in assay [3] it was 6.75%; in assay [4] it was 7.95%; in assay [5] it was 11.4%; in assay [6], 20.4%.
Take `O=C(O)/C(=C\c1cccc(O)c1)c1ccccc1`: the growth inhibition is -19.4% in assay [1]; -30.4% in assay [2]; -16.4% in assay [3]; -6.65% in assay [4]; -3.2% in assay [5]; -6% in assay [6].
For `NC(=O)N/N=C1/CCC(O)CC1CC(=O)O` (centres undefined), the growth inhibition in assay [1] was -7.85%; in assay [2], -4.75%; in assay [3], -7.05%; in assay [4] it was 12.7%; in assay [5], -57.9%; in assay [6], -2.95%.
For `CCC(C(C)=O)C(C)=O`, the growth inhibition in assay [1] was -46.2%; in assay [2], -71.5%; in assay [3], -43.5%; in assay [4], -24.2%; in assay [5], -56.6%; in assay [6] it was -34.4%.
Consider `CC(C)(C)OC(=O)N(CCCCNC(=O)C(F)(F)F)CCCNC(=O)C(F)(F)F`, for which the growth inhibition in assay [1] was -26.4%; in assay [2], -30.3%; in assay [3], -26%; in assay [4], 11.6%; in assay [5], -29.8%; in assay [6] it was -86%.
Regarding `O=C1CCc2ccccc2-c2ccccc21`, the growth inhibition in assay [1] was 17.9%; in assay [2] it was 5%; in assay [3], -12.1%; in assay [4] it was -32%; in assay [5], -5.3%; in assay [6], 5.4%.
With `NC(=O)c1ncccc1C(=O)O`, the growth inhibition is -9.2% in assay [1]; -9.65% in assay [2]; -18.6% in assay [3]; 2.3% in assay [4]; -13.6% in assay [5]; -12.2% in assay [6].
As to `O=C(CC(c1ccccc1)C(Sc1ccccc1)(Sc1ccccc1)Sc1ccccc1)c1ccccc1` (centres undefined), the growth inhibition in assay [1] is 13.2%; in assay [2], 15.3%; in assay [3], 13.4%; in assay [4] it was 3%; in assay [5], -1.35%; in assay [6], 7.25%.
`OCCN(CCO)CCCNc1ccnc2cc(Cl)ccc12`: the growth inhibition is -22.6% in assay [1]; -2% in assay [2]; -0.65% in assay [3]; -39.9% in assay [4]; -12.8% in assay [5]; 5.2% in assay [6].
Turning to `CCC(c1ccc(OCC(=O)N2CC2)cc1)C(CC)c1ccc(OCC(=O)N2CC2)cc1` (centres undefined), the growth inhibition was 11.8% in assay [1]; 10.3% in assay [2]; 13.5% in assay [3]; 17.8% in assay [4]; -0.35% in assay [5]; 1.75% in assay [6].
In the case of `Cn1c(-c2ccccc2)c2c(=O)oc3ccccc3c2c1-c1ccccc1`, the growth inhibition in assay [1] was -14.6%; in assay [2], 8.8%; in assay [3], 9.55%; in assay [4] it was 1.8%; in assay [5], 8.25%; in assay [6], 19.1%.
`CCOc1ccccc1N`: the growth inhibition in assay [1] is 8.75%; in assay [2], 16.2%; in assay [3] it was -34%; in assay [4], 9.5%; in assay [5], -32%; in assay [6], -20.1%.
On to `O=C=Nc1ccc([N+](=O)[O-])cc1`, for which the growth inhibition in assay [1] was -0.9%; in assay [2], 15.7%; in assay [3], 1.2%; in assay [4], -20.6%; in assay [5] it was 32.9%; in assay [6] it was -8.75%.
For `O=C(O)c1ccc(Nc2nc3ccccc3nc2C(=O)O)cc1`, the growth inhibition was -19.2% in assay [1]; -26.8% in assay [2]; -33.2% in assay [3]; 7.05% in assay [4]; -13.2% in assay [5]; -0.9% in assay [6].
In the case of `Nc1cc(Cl)cc2cc(Cl)cnc12`, the growth inhibition is 54.2% in assay [1]; 54.8% in assay [2]; 25.4% in assay [3]; 29.1% in assay [4]; 47.4% in assay [5]; 39.5% in assay [6].
As for `Cc1cccc2c1C(=O)C1(Cc3ccccc3C1=O)C2` (centres undefined), the growth inhibition in assay [1] is -13.4%; in assay [2] it was -6.95%; in assay [3], -15.1%; in assay [4], -5.15%; in assay [5] it was 2.4%; in assay [6], -3.2%.
For `O=C(CC(O)(C(F)(F)F)C(F)(F)F)c1cccc(S(=O)(=O)N2CCOCC2)c1`, the growth inhibition was 7.05% in assay [1]; 5.9% in assay [2]; 8.5% in assay [3]; 8.05% in assay [4]; 0.6% in assay [5]; 22.8% in assay [6].
With `O=C(NC1CC/C=C(/c2ccccc2)CC(Cl)C1)c1ccccc1` (centres undefined), the growth inhibition is 7.85% in assay [1]; 4.9% in assay [2]; -8.9% in assay [3]; -3.5% in assay [4]; 6.6% in assay [5]; -0.25% in assay [6].
On to `O=C(CCSCCC(=O)N/N=C/c1ccccc1F)N/N=C\c1ccccc1F`, for which the growth inhibition is 22.6% in assay [1]; 10.7% in assay [2]; 38.1% in assay [3]; 27.4% in assay [4]; 24.4% in assay [5]; 21.8% in assay [6].
`CC1CC2OC(=O)C(C)C2CC2(C)C(OC3OC(CO)C(O)C(O)C3O)OCCC12` (centres undefined): the growth inhibition in assay [1] was 11.7%; in assay [2], 2.25%; in assay [3] it was -17.9%; in assay [4] it was 4.4%; in assay [5], -6.8%; in assay [6], -49.7%.
For the compound `CCC12OC3(CC)C4C(=O)OC1C1(CC)OC4(CC)C3C(=O)OC21`, the growth inhibition in assay [1] was -13.7%; in assay [2] it was -5.6%; in assay [3], 4.85%; in assay [4], -5.75%; in assay [5], 0.8%; in assay [6], 13.3%.
For `C=C(c1ccccc1)N1N=NC2CCOC21` (centres undefined), the growth inhibition is -4.25% in assay [1]; -10% in assay [2]; 4.2% in assay [3]; -20.6% in assay [4]; -16.8% in assay [5]; -8.65% in assay [6].
Regarding `CCCC(=O)OCCC(C)C`, the growth inhibition was 30.9% in assay [1]; 10.3% in assay [2]; 13.3% in assay [3]; -29.9% in assay [4]; -13.5% in assay [5]; 22.4% in assay [6].
As to `NC(N)=NC(Cc1ccccc1)C(=O)O` (centres undefined), the growth inhibition in assay [1] is -8.15%; in assay [2], -10%; in assay [3], 1.3%; in assay [4], -26.6%; in assay [5], -12.4%; in assay [6], 0%.
Take `O=C1NN=C(C2CCCCC2)C12CCCCC2`: the growth inhibition is 8.05% in assay [1]; -2.85% in assay [2]; 1.3% in assay [3]; 2.85% in assay [4]; 5.45% in assay [5]; -8.4% in assay [6].
As to `CC1(Cn2ccc(=O)[nH]c2=O)CC(C2(C)OCCO2)C(=O)O1` (centres undefined), the growth inhibition is -16.6% in assay [1]; -22.3% in assay [2]; -33.1% in assay [3]; -30.7% in assay [4]; -19% in assay [5]; -14.4% in assay [6].
On to `Cc1nn(C(=O)Cc2ccccc2)c2c1C(c1ccc([N+](=O)[O-])cc1)SC(N)=N2` (centres undefined), for which the growth inhibition in assay [1] is 11.4%; in assay [2], 9.9%; in assay [3], 22.4%; in assay [4], 15.8%; in assay [5] it was 8.15%; in assay [6], 9.75%.
On to `OCCN(CCO)c1ncnc2c1ncn2CCc1ccccc1`, for which the growth inhibition is 13.6% in assay [1]; -0.25% in assay [2]; 16.2% in assay [3]; -16% in assay [4]; 4.1% in assay [5]; -2.25% in assay [6].
For the compound `CCCCCCCCCCCCCCCC(=O)O` (tested in a mixture with another compound), the growth inhibition in assay [1] was 7.65%; in assay [2], -1.5%; in assay [3], -18.2%; in assay [4] it was 33.8%; in assay [5], 12.1%; in assay [6], -11.4%.
`Cc1ccc(C)c(NS(=O)(=O)c2ccc(Cl)c([N+](=O)[O-])c2)c1`: the growth inhibition in assay [1] is 97.1% (active); in assay [2] it was 98.2% (active); in assay [3], 97.8% (active); in assay [4] it was 96.8% (active); in assay [5] it was 97.9% (active); in assay [6], 98% (active).
As to `O=C(CCBr)OCc1ccccc1`, the growth inhibition in assay [1] is -12.5%; in assay [2], -7.45%; in assay [3], 1.1%; in assay [4], -20.8%; in assay [5], -26.2%; in assay [6] it was 25%.
For the compound `CC(O)CCC(O)CCCO` (centres undefined), the growth inhibition in assay [1] is 7.8%; in assay [2] it was -10.7%; in assay [3], 8.4%; in assay [4], -17.1%; in assay [5] it was 4.65%; in assay [6], -11.7%.
With `O=C(c1ccccc1Br)C(F)(F)F`, the growth inhibition in assay [1] was -2.6%; in assay [2] it was -19.5%; in assay [3] it was -18.4%; in assay [4], -17.5%; in assay [5], -43.9%; in assay [6] it was -3.8%.
As to `CC[N+]1(C)CCC(CN2c3ccccc3Sc3ccccc32)C1` (centres undefined), the growth inhibition in assay [1] was 31.4%; in assay [2], 22.6%; in assay [3], 38.5%; in assay [4] it was -2.65%; in assay [5], 6%; in assay [6], 43.3%.
Consider `COc1ccc(OC)c(/C=C/c2ccccc2)c1`, for which the growth inhibition in assay [1] was 0.5%; in assay [2] it was -29.1%; in assay [3] it was 8.25%; in assay [4] it was -24.8%; in assay [5], 1.6%; in assay [6], -14.9%.
`c1ccc(N2CCSCC2)cc1`: the growth inhibition is 2.95% in assay [1]; -5.45% in assay [2]; -21.9% in assay [3]; -6.25% in assay [4]; 0.3% in assay [5]; -7.15% in assay [6].
Take `CC(Oc1ccccc1-c1ccccc1)C(=O)O` (centres undefined): the growth inhibition was 6.95% in assay [1]; -22.2% in assay [2]; -5.9% in assay [3]; 5.45% in assay [4]; -1.9% in assay [5]; 15.1% in assay [6].
For `O=C1C(Cl)C(c2ccccc2)N1n1cnc2ccccc2c1=O` (centres undefined), the growth inhibition in assay [1] was -16.2%; in assay [2], -2.15%; in assay [3], -24.1%; in assay [4] it was -3.3%; in assay [5], 3.9%; in assay [6] it was -12.7%.
Regarding `CC(=O)N=C1N(/C=C2\C(=O)Oc3ccccc3C2=O)C(=O)/C(=C/c2ccccc2Cl)N1C`, the growth inhibition in assay [1] was -13.2%; in assay [2], -21.9%; in assay [3], -25.7%; in assay [4] it was 10.2%; in assay [6] it was -8.35%.
